Data published in PubChem BioAssay.
Unmarked numbers belong to inactive results. For some assays here: Measured potencies and affinities stand elsewhere. Calls of active or inactive are those of the source. Unless noted, the rule behind the calls is not given here.

Columns and labels:
[1] = antimalarial activity against Dd2 strain (AID 2302;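 active = growth inhibition above 50% at the single 2 µM test dose, taken to imply half-maximal potency below 2 µM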;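 note: 0% = DMSO untreated growth and 100% = chloroquine plus artemisinin killed control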); details: P. falciparum Dd2 in RBCs, LDH growth readout, 72 h; at 2 µM; hits give high values
[2] = human hepatoma cell viability loss – ATP luminescence, cytotoxicity control for P. falciparum antimalarial project, primary screen (AID 2303;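 active = inhibition above 50%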;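 note: 0% = DMSO wells and 100% = digitonin-killed cells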); details: HepG2 viability, 24-48 h, at 10 µM, hits give high values
[3] = molecular target: L-lactate dehydrogenase (Plasmodium falciparum (isolate CDC / Honduras)) (UniProt Q27743); assay: PfLDH activity inhibition – cell lysate, 3D7 strain, counter-screen for P. falciparum growth inhibition project (AID 2304);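 note: 0% = vehicle and 100% = reference inhibitor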; details: P. falciparum 3D7 crude extract, LDH APAD/NBT absorbance; at 2 µM; hits give high values
[4] = inhibition of 3D7 malaria parasite growth – strain 3D7 (AID 2306);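 note: 0% = DMSO wells and 100% = chloroquine plus artemisinin control wells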; details: P. falciparum 3D7 erythrocytic growth, LDH absorbance, 72 h; at 2 µM; hits give high values
[5] = molecular target: Calcium-dependent protein kinase 1 (Plasmodium falciparum (isolate 3D7)) (UniProt P62344); assay: PfCDPK1 kinase inhibitors, biochemical, TCAMS library (AID 1159585; cut-off not given, nearly all actives have IC50 up to about 0.98 µM;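 note: inhibitors leave more ATP so luminescence rises with inhibition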); details: recombinant PfCDPK1, Kinase-Glo ATP depletion luminescence
[6] = molecular target: Plasmodium falciparum protein kinase 6 (PK6, PF3D7_1337100) (UniProt Q8IDW1); assay: PfPK6 kinase inhibitors, biochemical, TCAMS library (AID 1159586); details: recombinant PfPK6, Kinase-Glo ATP depletion luminescence
[7] = molecular target: Protein kinase 7 (PK7), Plasmodium falciparum 3D7 (PF3D7_0213400) (UniProt Q7YTF7); assay: inhibition of Plasmodium PK7 catalytic activity – biochemical, TCAMS antimalarial set, Kinase-Glo luminescence (AID 1159587); details: recombinant PfPK7, Kinase-Glo ATP depletion luminescence
[8] = molecular target: Calcium-dependent protein kinase 4 (Plasmodium falciparum (isolate 3D7)) (UniProt Q8IBS5); assay: PfCDPK4 kinase inhibitors, biochemical, TCAMS library (AID 1159588; cut-off not given, nearly all actives have IC50 up to about 0.91 µM); details: recombinant PfCDPK4, Kinase-Glo ATP depletion luminescence
Chain of Calcium-dependent protein kinase 4 (Plasmodium falciparum (isolate 3D7)) (Q8IBS5 whole entry, looked up): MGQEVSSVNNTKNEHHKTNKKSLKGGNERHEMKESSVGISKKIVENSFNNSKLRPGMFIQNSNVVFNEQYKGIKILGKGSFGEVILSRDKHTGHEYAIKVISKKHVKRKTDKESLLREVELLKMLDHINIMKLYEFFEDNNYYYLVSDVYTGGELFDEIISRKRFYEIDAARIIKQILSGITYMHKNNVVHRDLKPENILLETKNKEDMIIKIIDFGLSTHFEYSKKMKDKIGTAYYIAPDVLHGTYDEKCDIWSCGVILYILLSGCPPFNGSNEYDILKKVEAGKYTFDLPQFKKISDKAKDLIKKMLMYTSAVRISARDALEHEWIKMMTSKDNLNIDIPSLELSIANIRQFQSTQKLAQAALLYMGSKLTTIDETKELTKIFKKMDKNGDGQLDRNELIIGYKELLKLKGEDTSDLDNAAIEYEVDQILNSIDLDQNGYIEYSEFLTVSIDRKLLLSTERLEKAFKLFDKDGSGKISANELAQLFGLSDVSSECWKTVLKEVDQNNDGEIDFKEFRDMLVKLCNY

Chain of L-lactate dehydrogenase (Plasmodium falciparum (isolate CDC / Honduras)) (Q27743 whole entry, looked up): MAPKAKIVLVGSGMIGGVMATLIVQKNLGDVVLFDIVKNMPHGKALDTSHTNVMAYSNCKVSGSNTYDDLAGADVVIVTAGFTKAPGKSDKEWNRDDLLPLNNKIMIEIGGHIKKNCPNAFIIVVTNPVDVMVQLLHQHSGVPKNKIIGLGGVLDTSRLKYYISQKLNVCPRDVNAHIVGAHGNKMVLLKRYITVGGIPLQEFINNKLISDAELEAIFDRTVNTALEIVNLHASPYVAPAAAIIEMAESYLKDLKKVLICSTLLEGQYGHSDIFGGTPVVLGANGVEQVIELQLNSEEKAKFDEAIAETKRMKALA
Chain of Protein kinase 7 (PK7), Plasmodium falciparum 3D7 (PF3D7_0213400) (Q7YTF7 1-343): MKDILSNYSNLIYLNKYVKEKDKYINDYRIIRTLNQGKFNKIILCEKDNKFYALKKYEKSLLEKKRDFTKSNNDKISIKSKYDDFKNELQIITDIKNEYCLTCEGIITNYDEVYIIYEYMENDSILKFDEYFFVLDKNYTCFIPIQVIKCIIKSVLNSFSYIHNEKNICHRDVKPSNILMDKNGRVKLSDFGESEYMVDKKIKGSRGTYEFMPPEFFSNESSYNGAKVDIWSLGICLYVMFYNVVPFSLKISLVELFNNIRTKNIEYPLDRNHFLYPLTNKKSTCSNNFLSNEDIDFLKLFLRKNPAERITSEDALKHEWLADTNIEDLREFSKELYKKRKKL
Chain of Calcium-dependent protein kinase 1 (Plasmodium falciparum (isolate 3D7)) (P62344 whole entry, looked up): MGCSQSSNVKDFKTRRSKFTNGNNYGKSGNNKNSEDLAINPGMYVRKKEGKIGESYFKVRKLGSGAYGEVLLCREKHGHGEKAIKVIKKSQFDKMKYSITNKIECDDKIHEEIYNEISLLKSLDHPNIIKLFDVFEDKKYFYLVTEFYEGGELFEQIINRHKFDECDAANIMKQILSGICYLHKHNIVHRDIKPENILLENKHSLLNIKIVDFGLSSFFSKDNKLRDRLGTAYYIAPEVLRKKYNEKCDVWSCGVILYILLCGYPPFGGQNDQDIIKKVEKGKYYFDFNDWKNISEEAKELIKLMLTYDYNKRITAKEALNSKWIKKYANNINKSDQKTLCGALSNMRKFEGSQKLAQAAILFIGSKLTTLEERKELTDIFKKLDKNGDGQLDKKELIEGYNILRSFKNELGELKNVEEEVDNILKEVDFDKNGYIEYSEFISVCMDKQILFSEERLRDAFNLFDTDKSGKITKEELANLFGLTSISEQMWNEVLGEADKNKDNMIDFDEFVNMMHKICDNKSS
Chain of Plasmodium falciparum protein kinase 6 (PK6, PF3D7_1337100) (Q8IDW1 1-305): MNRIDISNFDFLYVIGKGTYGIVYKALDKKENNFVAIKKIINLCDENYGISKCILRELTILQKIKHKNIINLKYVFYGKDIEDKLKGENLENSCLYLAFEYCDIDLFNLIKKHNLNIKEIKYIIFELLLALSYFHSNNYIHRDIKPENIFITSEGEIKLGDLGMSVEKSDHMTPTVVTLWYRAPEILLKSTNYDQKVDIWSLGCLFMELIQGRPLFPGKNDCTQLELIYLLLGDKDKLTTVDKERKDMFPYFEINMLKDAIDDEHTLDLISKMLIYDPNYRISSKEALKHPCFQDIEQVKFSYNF

Row | SMILES | growth inhibition [1] | inhibition [2] | inhibition [3] | growth inhibition [4] | outcome [5] | outcome [6] | outcome [7] | outcome [8]
1 | CCNC(=O)N[C@@H]1CN[C@@H](C#Cc2cc3c(Nc4ccc(OCc5cccc(F)c5)c(Cl)c4)ncnc3s2)C1 | 27% | -2% | 0% | 85% (active) | inactive | inactive | inactive | inactive
2 | N#Cc1ccc(C2CCN(CC[C@H](N)Cc3ccc(Cl)s3)CC2)cc1 | 30% | 31% | 6% | 92% (active) | inactive | inactive | inactive | inactive
3 | COc1ccc(-c2ccc(NC(=O)c3cccc(C#N)c3)cc2)cc1CN1CCCN(C)CC1 | 70% (active) | 26% | 6% | 102% (active) | inactive | inactive | inactive | inactive
4 | CCN(CC)CCn1c(=N)n(CC(=O)c2ccc(-c3ccccc3)cc2)c2ccccc21 | 38% | 32% | 0% | 83% (active) | inactive | inactive | inactive | inactive
5 | O=C(NCCCCCN1CCC(c2c[nH]c3ccccc23)CC1)c1ccc(-c2ccccc2)nc1 | 13% | 43% | 1% | 87% (active) | inactive | inactive | inactive | inactive
6 | CC(C)c1cc(Oc2c(I)cc(CCN=C(N)N)cc2I)ccc1O | 54% (active) | 19% | 3% | 98% (active) | inactive | inactive | inactive | inactive
7 | COc1ccc(C(C(=O)NC2CCN(C[C@H](O)c3ccnc4ccc(OC)cc34)CC2)N2CCN(c3ccc([N+](=O)[O-])cc3)CC2)cc1 (stereo not given in full) | 80% (active) | 17% | -3% | 99% (active) | inactive | inactive | inactive | inactive
8 | O=C(NCCN1CCCC1)c1cccc(-c2ccc(-c3nc4ccc(F)cc4[nH]3)cc2)c1 | 85% (active) | 33% | -3% | 99% (active) | inactive | inactive | inactive | inactive
9 | N#Cc1ccc2c(c1)CN(C1CCC(NC(=O)/C=C/c3cc(C(F)(F)F)cc(C(F)(F)F)c3)CC1)CCC2 (stereo not given) | 4% | 34% | -4% | 95% (active) | inactive | inactive | inactive | inactive
10 | CCN1CCC(N(Cc2ccc(-c3ccc(C(F)(F)F)cc3)cc2)C(=O)Cn2nc(C)c(=O)cc2SCc2ccc(F)cc2)CC1 | 94% (active) | 77% (active) | -1% | 94% (active) | inactive | inactive | inactive | inactive
11 | CC(C)NCc1cccc(-c2ccc(-c3nc4ccccc4[nH]3)cc2)c1 | 66% (active) | 4% | -2% | 101% (active) | inactive | inactive | inactive | inactive
12 | CC(C)C(=O)NC(c1ccc(N(C)C)cc1)c1cc(Cl)c2cccnc2c1O (stereo not given) | 64% (active) | 61% (active) | 2% | 87% (active) | inactive | inactive | inactive | inactive
13 | O=C(Nc1cccc(CN2CCCN(Cc3ccc(O)cc3)CC2)c1)c1ccc(Br)cc1 | 54% (active) | 19% | -2% | 94% (active) | inactive | inactive | inactive | inactive
14 | CC(Oc1ccc(C(=O)c2ccc(F)cc2)cc1)C(=O)N1CCc2ccccc21 (stereo not given) | 95% (active) | 9% | 1% | 95% (active) | inactive | inactive | inactive | inactive
15 | COc1ccc(NC(=O)c2ccc(-c3nc(-c4ccccc4)cs3)cc2)cc1N1CCN(C)CC1 | 13% | 17% | -3% | 93% (active) | inactive | inactive | inactive | inactive
16 | CN1CCN(c2ccnc3ccc(NC(=O)Cc4ccc(OCc5ccccc5)cc4)cc23)CC1 | 89% (active) | 6% | -1% | 100% (active) | inactive | inactive | inactive | inactive
17 | c1cncc(CN2CCN(Cc3ccc(-c4ccc(-c5nc6ccccc6[nH]5)s4)cc3)CC2)c1 | 34% | 32% | 6% | 97% (active) | inactive | inactive | inactive | inactive
18 | CCNc1nc(OCC(F)(F)F)nc(N(c2ccccc2)c2ccccc2)n1 | 83% (active) | 5% | 1% | 100% (active) | inactive | inactive | inactive | inactive
19 | COc1cc(NCC(CN)Cc2ccc3c(c2)OCO3)nc2ccccc12 (stereo not given) | 6% | 41% | 0% | 94% (active) | inactive | inactive | inactive | inactive
20 | CC1(C)N=C(N)N=C(N)N1OCCCc1c(Cl)cccc1Cl | 97% (active) | 71% (active) | 3% | 95% (active) | inactive | inactive | inactive | inactive

Row | SMILES | growth inhibition [1] | inhibition [2] | inhibition [3] | growth inhibition [4] | outcome [5] | outcome [6] | outcome [7] | outcome [8]
21 | CC1(C)N=C(NC(=O)c2ccc([N+](=O)[O-])cc2)N=C(N)N1OCc1ccc2ccccc2c1 | 78% (active) | 64% (active) | -8% | 95% (active) | inactive | inactive | inactive | inactive
22 | COc1cccc(-c2ccc3c(-c4cccc(NC(C)=O)c4)cnc(N)c3c2)c1 | 83% (active) | 71% (active) | -6% | 99% (active) | inactive | inactive | inactive | inactive
23 | CN1CCN(c2ccc(CNc3ccc4ncc(-c5ccc(OC(F)(F)F)cc5)n4n3)cc2)CC1 | 87% (active) | 13% | 0% | 94% (active) | inactive | inactive | inactive | inactive
24 | COCCN(C(=O)Cc1cccs1)C(C(=O)NCc1ccc(OC)cc1)c1ccc(C(C)C)cc1 (stereo not given) | 59% (active) | -13% | 4% | 96% (active) | inactive | inactive | inactive | inactive
25 | CCCCc1ccc(NC(=O)Nc2cccc(CCNCc3ccccc3)c2)cc1 | 13% | 3% | 2% | 94% (active) | inactive | inactive | inactive | inactive
26 | CCn1cc(CN2CCCC(C(=O)Nc3ccc(-c4nc5ccccc5[nH]4)cc3)C2)c(C)n1 (stereo not given) | 28% | 22% | 2% | 100% (active) | inactive | inactive | inactive | inactive
27 | Cc1[nH]c(C)c(-c2ccc(-c3cccc(Cl)c3)nc2)c(=O)c1Cl | 97% (active) | 15% | 0% | 97% (active) | inactive | inactive | inactive | inactive
28 | CN1CCN(CCCCCNc2c3ccccc3nc3ccccc23)CC1 | -8% | 57% (active) | 5% | 99% (active) | inactive | inactive | inactive | inactive
29 | Cn1nc(-c2cccc(CN[C@@H]3CCc4ccc(O)cc43)c2)c2cnc(NCCCN3CCCC3)nc21 | -2% | 9% | -3% | 101% (active) | inactive | inactive | inactive | inactive
30 | COCCOC(=O)C(=O)c1c(-c2ccccc2)c(-c2ccc(OC)c(OC)c2)c2c3cc(OC)c(OC)cc3ccn12 | 100% (active) | 4% | -2% | 101% (active) | inactive | inactive | inactive | inactive
31 | Cc1ccc(NC(=O)C(C)Sc2n[nH]c(-c3ccccc3Br)n2)cc1 (stereo not given) | 90% (active) | 2% | -4% | 89% (active) | inactive | inactive | inactive | inactive
32 | COc1ccc(-c2csc(C(=O)NC3CCC(N4CCC(c5ccccc5C)CC4)CC3)c2)cc1 (stereo not given) | 99% (active) | 64% (active) | -1% | 101% (active) | inactive | inactive | inactive | inactive
33 | O=C(NCCCCN1CCC(c2ccc3ccccc3c2)CC1)c1ccc(NC(=O)c2ccc(Cl)cc2)cc1 | 93% (active) | 24% | -4% | 102% (active) | inactive | inactive | inactive | inactive
34 | O=C(/C=C/c1ccc(Cl)c(Cl)c1)NCCCCCN1CCC(NC(=O)Nc2ccc(Br)cc2)CC1 | 7% | 36% | -3% | 101% (active) | inactive | inactive | inactive | inactive
35 | COc1ccc(C(=O)O)cc1OCc1ccccc1 | -3% | -3% | 3% | 99% (active) | inactive | inactive | inactive | inactive
36 | Cc1cc(OCCCN=C(N)c2ccc3ccccc3c2)c(C(C)C)cc1Cl | 10% | 89% (active) | 2% | 95% (active) | inactive | inactive | inactive | inactive
37 | N#CN1CC[C@@H](NS(=O)(=O)Cc2ccc(Cl)c(Cl)c2)C1 | 94% (active) | 13% | -3% | 94% (active) | inactive | inactive | inactive | inactive
38 | Oc1cccc(-c2nc3ccc(C4=N[C@@H]5CCCC[C@H]5N4)cc3[nH]2)c1 | 99% (active) | 3% | 2% | 94% (active) | inactive | inactive | inactive | inactive
39 | Cc1ccc(NC(=O)Cc2noc(CC3CCCN3C(=O)N[C@@H](C)c3ccccc3)n2)cc1 (stereo not given in full) | 90% (active) | 1% | -1% | 95% (active) | inactive | inactive | inactive | inactive
40 | CCN1[C@@H](c2ccc(Cl)cc2)[C@@H](CNCc2ccccc2O)C[C@@]1(C)CO | 99% (active) | 47% | -3% | 99% (active) | inactive | inactive | inactive | inactive
